{
  "source": "ChEMBL document CHEMBL1201862",
  "about": "“PubChem BioAssay data set” (2004)",
  "note": "Hit rate of the full screen: of about 400,000 compounds, about 2,100 (0.53%) were called active. Not shown: some 14% with an inconclusive outcome. No rule for the calls is given here. What follows is part of a selection rich in actives, with near analogues and random picks from the rest.",
  "data": [
    {"molecular_target": "Ataxin-2 (Homo sapiens) (UniProt Q99700)", "sequence (Q99700 whole entry)": "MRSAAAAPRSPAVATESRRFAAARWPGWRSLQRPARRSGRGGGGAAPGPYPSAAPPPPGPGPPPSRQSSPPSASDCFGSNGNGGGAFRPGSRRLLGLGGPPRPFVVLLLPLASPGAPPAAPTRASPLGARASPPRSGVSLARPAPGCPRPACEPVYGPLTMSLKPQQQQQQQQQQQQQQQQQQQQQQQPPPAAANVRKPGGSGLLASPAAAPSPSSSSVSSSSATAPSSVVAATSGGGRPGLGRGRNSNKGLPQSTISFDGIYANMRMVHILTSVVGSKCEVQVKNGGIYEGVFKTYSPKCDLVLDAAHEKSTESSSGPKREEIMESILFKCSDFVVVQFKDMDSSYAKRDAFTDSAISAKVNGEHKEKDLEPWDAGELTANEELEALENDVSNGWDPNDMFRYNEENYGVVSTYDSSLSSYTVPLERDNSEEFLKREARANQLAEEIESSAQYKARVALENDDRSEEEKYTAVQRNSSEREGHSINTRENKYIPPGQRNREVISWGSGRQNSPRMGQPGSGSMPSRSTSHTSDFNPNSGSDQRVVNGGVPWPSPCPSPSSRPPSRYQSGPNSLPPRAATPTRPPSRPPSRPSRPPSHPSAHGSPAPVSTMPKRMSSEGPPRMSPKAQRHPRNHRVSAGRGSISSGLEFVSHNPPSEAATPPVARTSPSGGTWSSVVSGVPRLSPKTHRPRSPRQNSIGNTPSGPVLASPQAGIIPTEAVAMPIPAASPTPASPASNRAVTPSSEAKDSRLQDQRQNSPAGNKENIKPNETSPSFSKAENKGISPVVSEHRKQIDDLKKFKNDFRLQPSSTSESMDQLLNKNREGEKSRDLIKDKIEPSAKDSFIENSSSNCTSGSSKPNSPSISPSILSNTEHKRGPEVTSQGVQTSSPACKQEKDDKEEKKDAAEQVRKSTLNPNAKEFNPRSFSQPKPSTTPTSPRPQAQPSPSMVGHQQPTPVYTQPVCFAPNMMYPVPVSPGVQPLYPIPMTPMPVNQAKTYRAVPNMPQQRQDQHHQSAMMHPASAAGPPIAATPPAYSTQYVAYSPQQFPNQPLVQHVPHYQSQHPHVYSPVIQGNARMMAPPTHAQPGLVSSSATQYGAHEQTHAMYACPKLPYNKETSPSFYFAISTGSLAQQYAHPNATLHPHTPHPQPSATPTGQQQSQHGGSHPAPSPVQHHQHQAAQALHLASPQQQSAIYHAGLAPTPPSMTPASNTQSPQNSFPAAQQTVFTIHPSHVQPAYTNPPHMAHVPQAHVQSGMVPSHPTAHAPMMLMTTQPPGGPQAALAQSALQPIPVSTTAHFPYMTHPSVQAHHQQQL", "assay": "qHTS for Inhibitors of ATXN expression.", "assay_type": "functional", "values": [
      {"smiles": "COC(=O)Cc1c(C(=O)OC)nnn1-c1cccc(C(F)(F)F)c1", "Potency": "inactive"},
      {"smiles": "Nn1c(Cc2ccccc2)nc2ccccc2c1=O", "Potency": "inactive"},
      {"smiles": "CN1C(=O)c2ccccc2N(C)C1c1ccccc1Cl", "note": "(centres undefined)", "Potency": "inactive"},
      {"smiles": "Nc1cccc2c1C(=O)N(C(=O)c1cccc(S(=O)(=O)N3CCCCCC3)c1)C2=O", "Potency": "inactive"},
      {"smiles": "CCOC(=O)c1ccc(NC(=O)COc2ccccc2CNCCc2ccccc2)cc1", "Potency": "29.9 µM (active)"},
      {"smiles": "CCOc1ccc2nc(N3C(=O)CNC3=S)sc2c1", "Potency": "39.8 µM (active)"},
      {"smiles": "COc1cc2nc(CN3CCN(S(=O)(=O)c4ccc(C)c(C)c4)CC3)nc(O)c2cc1OC", "Potency": "inactive"},
      {"smiles": "O=c1c2ccccc2oc2cc(NCCCN3CCOCC3)ccc12", "Potency": "inactive"},
      {"smiles": "COCCCNC(=O)/C(C#N)=C/c1c(N2CCN(c3ccccc3)CC2)nc2ccccn2c1=O", "Potency": "inactive"},
      {"smiles": "CCOC(=O)/C(=C\\c1ccccc1)C(=O)CCN1CCOCC1", "Potency": "42.3 µM (active)"},
      {"smiles": "O=C(NNC(=O)c1cc2cc(Br)ccc2oc1=O)c1ccc(O)cc1O", "Potency": "inactive"},
      {"smiles": "Cc1nn(C)c(Sc2ccccn2)c1[N+](=O)[O-]", "Potency": "inactive"},
      {"smiles": "CCN(CC)c1ccc(/C=C/C(=O)C2C(=O)C=C(C)OC2=O)cc1", "note": "(centres undefined)", "Potency": "inactive"},
      {"smiles": "COCc1cc(N2CCCC2)nc(-c2ccccc2)n1", "Potency": "inactive"},
      {"smiles": "O=C(c1ccccc1)N1N=C(c2ccccc2)CC1(O)C(F)(F)F", "note": "(centres undefined)", "Potency": "inactive"},
      {"smiles": "CC(=O)/C(C#N)=C1\\NC(=O)C(Cc2ccccc2C)S1", "note": "(centres undefined)", "Potency": "inactive"},
      {"smiles": "COc1ccc(-c2nn(-c3ccccc3)cc2C(=O)Nc2ccc(C(=O)O)cc2)cc1OC", "Potency": "inactive"},
      {"smiles": "O=C(CSc1ccc2ccccc2c1)NCCc1ccc(O)c(O)c1", "Potency": "inactive"},
      {"smiles": "O=C(O)c1ccc(-n2cc(-c3cc4ccccc4oc3=O)nc2S)cc1", "Potency": "inactive"},
      {"smiles": "FC(F)(F)c1cc(CO[C@@H]2CCCN[C@@H]2c2ccccc2)cc(C(F)(F)F)c1", "Potency": "35.5 µM (active)"},
      {"smiles": "COc1ccc(C(=O)COC(=O)/C=C/c2ccco2)cc1F", "Potency": "inactive"},
      {"smiles": "CCN(CC)C(=O)c1ccc2c3c(cccc13)C(=O)N(CCc1ccc(OC)c(OC)c1)C2=O", "Potency": "28.2 µM (active)"},
      {"smiles": "CN(C)c1ccc(N=Nc2ccccc2C(=O)OCC(=O)NC2CCCC2)cc1", "Potency": "28.2 µM (active)"},
      {"smiles": "Cc1cccn2c(Nc3ccc4c(c3)OCCO4)c(-c3ccc(Br)o3)nc12", "Potency": "39.8 µM (active)"},
      {"smiles": "C/C(=N\\NC(=O)CC#N)c1cc2ccc(O)cc2oc1=O", "Potency": "inactive"},
      {"smiles": "COC(=O)C1=CN(Cc2ccc(OC)c(OC)c2)C=C(C(=O)OC)C1c1cccs1", "Potency": "inactive"},
      {"smiles": "CCOC(=O)c1c(O)cc(C)nc1O", "Potency": "inactive"},
      {"smiles": "CCOc1cc(/C=C2\\C(=N)N3N=C(CC(=O)N4CCCCC4)SC3=NC2=O)ccc1O", "Potency": "inactive"},
      {"smiles": "O=C(NCCCNC(=O)c1cnccn1)c1ccc(Br)cc1", "Potency": "inactive"},
      {"smiles": "CC1=CC(=O)C(Sc2ccc(C)cc2)=CC1=O", "Potency": "inactive"},
      {"smiles": "CCCCn1c(-c2cccc(C)c2)nc2cc3nc(O)c(C(C)C)nc3cc21", "Potency": "31.6 µM (active)"},
      {"smiles": "CCc1nc(N2CCN(C(=O)CCl)CC2)c2c3c(sc2n1)CC(C)CC3", "note": "(centres undefined)", "Potency": "35.5 µM (active)"},
      {"smiles": "COc1cc(/C=C/c2sc3ccccc3[n+]2CCCS(=O)(=O)[O-])ccc1O", "Potency": "18.9 µM (active)"},
      {"smiles": "CCC(/C=C1\\Sc2ccc(OC)cc2N1CCO)=C\\c1sc2ccc(OC)cc2[n+]1CCO", "Potency": "17.8 µM (active)"},
      {"smiles": "Cc1cc(C)c(C#N)c(SCC(=O)C2CC2)n1", "Potency": "inactive"},
      {"smiles": "COc1ccc(N2CC(C(=O)N[C@@H](C)C(=O)NCc3ccccc3OC)CC2=O)cc1", "note": "(some centres undefined)", "Potency": "inactive"},
      {"smiles": "Cc1sc(-c2ccccn2)nc1OC(=O)c1ccc(F)cc1F", "Potency": "inactive"},
      {"smiles": "CCCCc1c(Cc2ccccc2)ncn1CCc1ccccc1OC", "Potency": "15.8 µM (active)"},
      {"smiles": "COc1ccc(C2CC(c3ccc(Cl)cc3)=NN2c2ccc(S(N)(=O)=O)cc2)cc1", "note": "(centres undefined)", "Potency": "inactive"},
      {"smiles": "COCC(=O)OC1CCn2c1nc1c2C(=O)C(C)=C(NC(C)=O)C1=O", "note": "(centres undefined)", "Potency": "10 µM (active)"},
      {"smiles": "CCCCCC[n+]1ccccc1C=Cc1ccc(N(C)C)cc1", "Potency": "7.94 µM (active)"},
      {"smiles": "COc1ccccc1C1C=C(c2ccc(Cl)cc2)Nc2nc(N3C(=O)CCC3=O)nn21", "note": "(centres undefined)", "Potency": "inactive"},
      {"smiles": "Nc1cc(O)nc(SCC(=O)N2CCN(S(=O)(=O)c3ccc4ccccc4c3)CC2)n1", "Potency": "inactive"},
      {"smiles": "Cc1ccc2nc3c(cc(C(N)=S)c(=N)n3CCCOC(C)C)c(=O)n2c1", "Potency": "inactive"},
      {"smiles": "Cc1ccc(Cl)cc1N1CCN(C(=O)c2cnn(-c3ccc(Cl)cc3)c2C2CCNCC2)CC1", "Potency": "39.8 µM (active)"},
      {"smiles": "NS(=O)(=O)c1cccc(NC(=O)CSc2n[nH]c(-c3cccs3)n2)c1", "Potency": "inactive"},
      {"smiles": "COc1ccc(/C=N/NC(=O)c2cc[nH]n2)cc1Cn1nc(C)c([N+](=O)[O-])c1C", "Potency": "inactive"},
      {"smiles": "COc1ccc(C(=O)NCC(=O)OCC(=O)NCc2ccco2)cc1", "Potency": "inactive"},
      {"smiles": "O=C1C=CC(=O)N1CCNc1ncc(C(F)(F)F)cc1Cl", "Potency": "35.5 µM (active)"},
      {"smiles": "Nc1ccc2nc(-c3ccccc3)c(-c3ccccc3)nc2c1", "Potency": "inactive"},
      {"smiles": "Cc1cccn2c(=O)c3cc(C(=O)NCC4CCCO4)c(=N)n(C4CCCCC4)c3nc12", "note": "(centres undefined)", "Potency": "inactive"},
      {"smiles": "O=C(Cc1ccc(Cl)cc1)N1CCc2ccccc2C1", "Potency": "inactive"},
      {"smiles": "COc1cccc(NC(=O)N2CCCC2C(=O)NCc2ccccc2F)c1", "note": "(centres undefined)", "Potency": "inactive"},
      {"smiles": "COc1cccc(C2CN(c3ccc(F)cc3F)N=C2c2cccs2)c1OC", "note": "(centres undefined)", "Potency": "inactive"},
      {"smiles": "CCOCCCn1c(=N)c(C(=O)NCC2CCCO2)cc2c(=O)n3cccc(C)c3nc21", "note": "(centres undefined)", "Potency": "inactive"},
      {"smiles": "Cc1oc(C(N)=O)cc1COc1ccc(C(N)=O)cc1", "Potency": "inactive"},
      {"smiles": "CCOC(=O)c1cc(-c2ccccc2)nc2nc(N3CCCCC3)sc12", "Potency": "inactive"},
      {"smiles": "COc1cc(C(CC(=O)Nc2ccc(Cl)cn2)N2Cc3ccccc3C2=O)cc(OC)c1OC", "note": "(centres undefined)", "Potency": "inactive"},
      {"smiles": "O=C(c1cccc(Cl)c1)N(Cc1ccco1)C1CCS(=O)(=O)C1", "note": "(centres undefined)", "Potency": "inactive"},
      {"smiles": "CCCCn1nc(NC(=O)COC)c2cc3cc(OC)ccc3nc21", "Potency": "inactive"},
      {"smiles": "O=C(N/N=C/c1sc(N2CCOCC2)nc1-c1ccccc1)c1ccccc1Cl", "Potency": "inactive"},
      {"smiles": "Cc1cc(C)c(C(=O)COC(=O)C2CCN(c3ccc(C(F)(F)F)cn3)CC2)c(C)c1", "Potency": "inactive"},
      {"smiles": "COc1ccc(NS(=O)(=O)c2cc(NC(=O)c3cc(=O)c4ccccc4o3)ccc2OC)cc1", "Potency": "inactive"},
      {"smiles": "O=C(NCCC1=CCCCC1)C1CCC(CNc2nc(S)nc3ccccc23)CC1", "note": "(centres undefined)", "Potency": "23.8 µM (active)"},
      {"smiles": "Clc1ccc(-c2cn3nc4c(nc3n2)CCCC4)cc1", "Potency": "inactive"},
      {"smiles": "O=C1C(Br)=C(c2ccccc2)C(c2ccccc2)=C1c1ccccc1", "Potency": "39.8 µM (active)"},
      {"smiles": "COc1cccc(CNC(=O)c2ccc(C)c(NC3=NC4CS(=O)(=O)CC4S3)c2)c1", "note": "(centres undefined)", "Potency": "inactive"},
      {"smiles": "CCOC(=O)[C@]12CCCC=C1N(Cc1ccc(Cl)cc1Cl)C(=O)[C@H](CC(=O)NCc1ccc(OC)c(OC)c1)C2", "Potency": "39.8 µM (active)"},
      {"smiles": "O=C(NCC1CCCCC1)C1(CC2CC(c3cccc(Br)c3)=NO2)CCNCC1", "note": "(centres undefined)", "Potency": "35.5 µM (active)"}
    ]}
  ]
}
